Laboratory results taken from PubChem BioAssay (NCI).
Compounds without any hit were thinned out: in the full panel of roughly 83,000, 20% have a hit.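 For each line, cells grew in 96-well plates with the test compound present at a single concentration for 48 hours.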 Activity calls are given as the source filed them. The calls were made as follows: active = growth percent below 10; inactive = the rest.

Each compound was assayed on M14 melanoma (assay: NCI-60 one-dose screen, 48 h (100 = growth as untreated, 0 = no growth, -100 = all killed)). Conditions: 10 µM unless noted.

SMILES | growth
C=CC(=O)Nc1cccc(Nc2nc(SC)nc(-c3cccc([N+](=O)[O-])c3)c2C#N)c1 | 45% (inactive)
N#C/C(=C\c1ccc(-c2cc(C(F)(F)F)ccc2Cl)o1)c1nc(-c2ccco2)cs1 | 99.4% (inactive)
COCCNc1ccc2c3c(cccc13)C(=O)N(CCN(C)C)C2=O | 29% (inactive)
C=CC(=O)Nc1cccc(-c2nc(SC)nc(NCc3ccccc3)c2C#N)c1 | 71.3% (inactive)
COC(=O)c1cccc(NC(=O)c2ccc(-c3cccc(N)c3)o2)c1 | 112% (inactive)
N#Cc1c(-c2ccc(Cl)cc2)nc(N=Nc2c(O)[nH]c3ccc(Cl)cc23)nc1N1CCOCC1 | 93.6% (inactive)
N#CN1CCC[C@H]1C(=O)N1CCc2c(-c3[nH]nc4ncccc34)cccc21 | -23.4% (active)
